Laboratory results reported in PubChem BioAssay (NCI).
This is part of a sample that, as a whole, favours compounds with a hit. Of some 83,000 tested, about 20% had one in any assay.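 Single-concentration screen, 48 h exposure, 96-well plates. Endpoint: percent growth. Below 10 = active.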 Activity calls are given as the source filed them.

System: MDA-MB-468 breast
Test: NCI-60 one-dose screen, 48 h (100 = growth as untreated, 0 = no growth, -100 = all killed)
Settings: 10 µM unless noted

Compound	growth
COc1cc2nc(N3CCCC3)nc(NCC3CCCCC3)c2cc1OC	-41.2% (active)
O=C1c2ccccc2C(=O)N1OCc1ccccc1	125% (inactive)
COc1cc(-c2cc(/C=C/C(=O)c3ccc(Cl)c(Cl)c3)[nH]n2)cc(OC)c1OC	7.24% (active)
O=C(c1c(F)ccc(NS(=O)(=O)N2CC[C@@H](F)C2)c1F)c1c[nH]c2ncc(-c3cnc(C4CC4)nc3)cc12	54.7% (inactive)
CCOC(=O)c1cnc2c(OC)ccc(OC)c2c1Cl	113% (inactive)
N#CC1=C(N)Oc2ccc3ccccc3c2C1c1ccc([N+](=O)[O-])cc1 (stereo not given)	66.7% (inactive)
CC(O)COc1ccc(-c2ccccc2)cc1 (stereo not given)	102% (inactive)
CC(C)NC[C@@H](C(=O)N1CCN(c2ncnc3c2[C@H](C)C[C@H]3O)CC1)c1ccc(Cl)cc1	-18.7% (active)
Clc1ccc2c(NCCCn3ccnc3)c3oc4ccc(Cl)cc4c3nc2c1	31.3% (inactive)
N#C/C(=C\c1ccc2c(c1)OCO2)n1nnc2cc(F)c(F)cc21	6.05% (active)
COc1ccc(N2CCC(=S)NC2=S)cc1	97.7% (inactive)
O=C(N=Nc1c(O)[nH]c2ccccc12)c1cc(-c2ccccc2)on1	109% (inactive)
Nc1cc(N)ncn1	101% (inactive)
COc1ccccc1-n1c(-c2cc(O)ccc2C)cn2c3c(=O)[nH]c(=O)n(C)c3nc12	92.3% (inactive)
C=C1C(=O)O[C@@H]2C[C@@H](C)CCC(=O)[C@](C)(OC(C)=O)C[C@H](OC(=O)/C(C)=C\C)[C@@H]12	32.7% (inactive)
COCc1nc2ccccc2[nH]1	102% (inactive)
COc1cc(C2C3=C(COC3=O)N(CCO)c3cc4c(cc32)OCCO4)cc(OC)c1OC (stereo not given)	-64.5% (active)
O=S(=O)(NCCNc1nccc(-c2c(-c3ccc(F)c(O)c3)nc3occn23)n1)c1ccc(Cl)cc1	95.6% (inactive)
COC(=O)c1ccc(=O)oc1	105% (inactive)
CCOC(=O)c1cn2c3c(cc(F)cc3c1=O)C(CC)c1ccccc1C2 (stereo not given)	99.4% (inactive)

Compound	growth
COc1ccc(C(=O)/C=C/c2ccccn2)c(O)c1	57.1% (inactive)
CNC(C)=O	102% (inactive)
CC1(C)CC[C@]2(C(=O)N3CCCNCC3)CC[C@]3(C)C(=CC[C@@H]4[C@@]5(C)CCC(=O)C(C)(C)[C@@H]5CC[C@]43C)[C@H]2C1	106% (inactive)
COc1ccc(/C=C(\C#N)n2nnc3ccccc32)cc1	4.67% (active)
CC(=O)C1C(=O)C(=O)N(c2cccc([N+](=O)[O-])c2)C1=O (stereo not given)	102% (inactive)
COc1ccc(C2CC(=O)c3c(O)c(OC)c(OC)c(OC)c3O2)cc1O (stereo not given)	8.92% (active)
CCNCCOc1ccc(/C(=C(/CC)c2ccc(Cl)cc2)c2ccc(OCCCN(C)C)cc2)cc1	-87% (active)
N#Cc1c(-c2ccc(F)cc2)cc(-c2cccc(Cl)c2)[nH]c1=O	81.4% (inactive)
CCCCCN1C=C/C(=C\C(=O)n2ccc3ccccc32)c2ccccc21	73% (inactive)
Cc1ccc([N+](=O)[O-])c(C)n1	112% (inactive)
CCC(=O)N1C/C(=C/c2ccc(Br)cc2)C(=O)/C(=C/c2ccc(Br)cc2)C1	-91.5% (active)
COc1ccc(CSc2nc3cc(OC)c(OC)cc3c(=O)n2-c2ccc(OC)cc2OC)cc1	74.3% (inactive)
Cc1cccc2cc(/C=C/C(=O)/C=C/c3ccc(Cl)cc3)c(=O)[nH]c12	61.7% (inactive)
Cc1cc(N2CCCC2)nc(NCc2cc(Nc3ccnc4cc(Cl)ccc34)ccc2F)n1	-58.7% (active)
Cc1ccc(C)c2c(C)c(C(=O)Nc3cccc(-n4cccn4)c3)oc12	27.8% [50 µM] (inactive)
Cc1ncc(C(=O)Nc2ccc(CN3CCN(C)CC3)c(C(F)(F)F)c2)cc1C#Cc1cnc(N)c2cnccc12	-6.82% (active)
Cc1cc(N)n(S(=O)(=O)c2oc(-c3ccccc3)nc2C#N)n1	72.9% (inactive)
Cc1cc2nc3c(=O)[nH]c(=O)nc-3n(CC=O)c2cc1C	95.8% (inactive)
Cc1ccc(OCCn2ccc(=O)n(CCOc3ccc(Cl)cc3C(=O)c3cc(C)cc(C)c3)c2=O)cc1	-0.179% (active)
O=CN1N=C(c2cccc(Nc3ccncc3)c2)CC1c1ccc2c(c1)OCO2 (stereo not given)	88.7% (inactive)
